The text below walks through data of PubChem BioAssay AID1671190 (National Center for Advancing Translational Sciences (NCATS), 2021).

Among all 580,000 compounds or so, about 6,100 (1.1%) were called active. Not shown: some 15% with an inconclusive outcome. This excerpt belongs to a sample that is enriched for actives. Unmarked numbers belong to inactive results. The call rests on the fitted dose curve; in most records, active means well fitted inhibition curve with a large enough effect; inconclusive means small, poorly fitted or top-dose-only effect, or another doubt; inactive means no such curve, though single readings can be large or run the other way.
On the % scale 0 is the no-effect control and ±100 the full control effect; potency means the concentration at half of the fitted maximal effect.

For the assay, the target named is Polyunsaturated fatty acid lipoxygenase ALOX12 (Homo sapiens) (UniProt P18054). In words: Primary qHTS assay for inhibitors of human arachidonate 12S-lipoxygenase (ALOX12): Round 2. To be noted: purified 12hLO, xylenol orange hydroperoxide absorbance; series mostly up to 108 µM; activity change, negative = inhibition: at the top concentration. In a few lines: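 Hydroperoxide product was detected by ferrous iron/xylenol orange as the 573 to 405 nm absorbance ratio. Arachidonic acid at 40 uM (final) was turned over for 30 min at room temperature by 150 nM human 12hLO, pH 7.0 Hepes buffer, after 15 min compound preincubation.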
Sequence of Polyunsaturated fatty acid lipoxygenase ALOX12 (Homo sapiens) (P18054 whole entry, looked up): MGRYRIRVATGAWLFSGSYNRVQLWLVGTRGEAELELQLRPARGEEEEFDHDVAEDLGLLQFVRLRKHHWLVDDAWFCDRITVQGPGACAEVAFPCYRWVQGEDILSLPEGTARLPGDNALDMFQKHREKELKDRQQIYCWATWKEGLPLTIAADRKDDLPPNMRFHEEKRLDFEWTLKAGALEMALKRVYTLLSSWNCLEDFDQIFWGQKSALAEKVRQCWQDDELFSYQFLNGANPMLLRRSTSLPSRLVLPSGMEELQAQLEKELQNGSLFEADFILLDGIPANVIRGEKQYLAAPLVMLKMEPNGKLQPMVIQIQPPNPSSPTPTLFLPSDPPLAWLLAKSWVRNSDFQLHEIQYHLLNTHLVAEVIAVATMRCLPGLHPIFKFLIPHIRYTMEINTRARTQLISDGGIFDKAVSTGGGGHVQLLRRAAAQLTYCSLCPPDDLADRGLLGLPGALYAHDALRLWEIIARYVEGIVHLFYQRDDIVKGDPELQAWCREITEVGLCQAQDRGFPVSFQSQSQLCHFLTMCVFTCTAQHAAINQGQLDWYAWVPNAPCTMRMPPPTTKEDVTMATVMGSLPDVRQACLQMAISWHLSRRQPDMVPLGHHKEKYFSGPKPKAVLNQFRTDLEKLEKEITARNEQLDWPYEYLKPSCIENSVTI
Background: In qHTS, concentration-response curves come from the screen itself.
Consider `CNC(=O)c1ccc(-c2nc(CN3CCN(C(=O)Nc4ccc(C)c(C)c4)CC3)c(C)o2)cc1`, for which the “activity change, negative = inhibition” value is 8.91%. Same read-out and setting: next, `Cc1nn(-c2ccc(C(C)C)cc2)c(C)c1[C@@H]1C=C[C@@H](NC(=O)CC2(CC(=O)O)CCCC2)C1`: 9.29%. As for `CCc1cccc2c(C(=O)CSc3nnnn3C3CC3)c[nH]c12`, the “activity change, negative = inhibition” value is -22.2%. For `CCOC(=O)c1c(C)[nH]c(C(=O)OC)c1C`, the “activity change, negative = inhibition” value was 34.4%. In the case of `O=C(CSc1ccncc1)N1CCCC(O)(CN2CCCC2)C1` (centres undefined), the Potency is 25.1 µM (active). As to `COc1ccc(C2=C(C)C(=NC(C)C34CC5CC(CC(C5)C3)C4)NS2(=O)=O)cc1` (centres undefined), the “activity change, negative = inhibition” value is 1.75%. On to `CC(Sc1ccc(Cl)cc1)C(=O)NCCC(=O)N1CCCC1` (centres undefined), for which the “activity change, negative = inhibition” value was -3.96%.

As for `Cc1cc2oc(=O)cc(COC(=O)c3cc(S(=O)(=O)N(C)C)ccc3NCCO)c2cc1C`, the “activity change, negative = inhibition” value is -22%. For the compound `Cc1cc(=O)oc2c(C)c(OC(C)C(=O)NCc3ccc(S(N)(=O)=O)cc3)ccc12` (centres undefined), the “activity change, negative = inhibition” value was -43.1%. On the same count and under the same terms, next, `Cc1ccc(-n2c(=O)c3cccnc3n2CC(=O)Nc2ccc(F)cc2F)cc1C`: -4.07%; `O=C(O)CCC(=O)C(CC(=O)O)CC(=O)O`: -22.1%.

For `O=C(CN1C(=O)CC2(CCCCC2)C1=O)c1c[nH]c2ccccc12`, the “activity change, negative = inhibition” value was 24.3%.

In the case of `O=C(Nc1ccc(S(=O)(=O)Nc2ncccn2)cc1)C12CC3CC(CC(C3)C1)C2`, the “activity change, negative = inhibition” value was 1.9%.

As to `COc1ccc(C2Cn3cnc(-c4nc(-c5ccc(OC)cc5OC)no4)c3CO2)cc1` (centres undefined), the “activity change, negative = inhibition” value is 0.752%. Same read-out and setting: next, `C(=N\N=C(c1ccccc1)c1ccccc1)/c1cn[nH]c1-c1ccccc1`: 6.19%. With `CN(C)c1ccc(C=C2C(=O)OC3(CCCC3)OC2=O)cc1`, the Potency is 44.7 µM (active). With `c1ccc(C(=NNc2nc3ccccc3s2)c2ccccn2)cc1`, the Potency was 44.7 µM (active). Take `CSCC[C@H](NC(=O)CSc1cc(Cl)ccc1Cl)c1nc2ccccc2[nH]1`: the Potency is 44.7 µM (active). Consider `O=[N+]([O-])c1ccc(Oc2ccc3ccncc3c2)cc1C(F)(F)F`, for which the “activity change, negative = inhibition” value is 36.3%. In the case of `O=C(Cc1ccc(Cl)cc1)Oc1ccc2ccccc2c1`, the “activity change, negative = inhibition” value was 23.8%. As for `COc1ccc(CCNc2ncnc3c2cnn3-c2ccc(C)cc2)cc1`, the Potency is 28.2 µM (active).

`CC(C)(C)OC(=O)C(C#N)c1cnccn1` (centres undefined): the “activity change, negative = inhibition” value is 0.566%. The same measure, in the same setting: then `Cc1[nH]n(C(N)=S)c(=O)c1N=Nc1ccc(Cl)cc1Cl`, with -80.5%.

Turning to `O=C(O)/C=C/c1ccccc1Cl`, the “activity change, negative = inhibition” value was -22.4%. As to `Cc1[nH]c2ccccc2c1C(=O)C(C)Sc1ccc2c(c1)OCCCO2` (centres undefined), the Potency is 14.1 µM (active). In the case of `COC(=O)C1=C(C)Nc2nc3ccccc3n2C1c1cc(OC)c(O)c(OC)c1` (centres undefined), the “activity change, negative = inhibition” value is -5.58%. As for `O=C(Nc1ccc2c(c1)OCCO2)c1nn(-c2ccccc2)c(=O)c2ccccc12`, the “activity change, negative = inhibition” value was 0.0556%. As for `CCc1cccc(NC(=O)CC(C)C)c1`, the “activity change, negative = inhibition” value is 12.8%. The same measure, in the same setting: next, `N#CCCN1CCC(c2ccccc2)C1` (centres undefined): -9.5%. Same read-out and setting: then `Cc1nnc(SCC(=O)NNC(=O)c2ccc(Cl)cc2)n1CC1CCCO1` (centres undefined), with 0.528%. As for `COC(=O)C1=C(C)N(Cc2ccccc2C(F)(F)F)C(=NCC2CC2)NC1c1cccc(Cl)c1` (centres undefined), the “activity change, negative = inhibition” value is -22%.

For `COc1ccc2c(C)c(CCC(=O)N3CCN(C)CC3)c(=O)oc2c1`, the “activity change, negative = inhibition” value was -5.95%. For `CNC(=O)c1ccc(NC(=O)CCn2c(=O)oc3cc(S(=O)(=O)N4CCCC4)ccc32)cc1`, the Potency is 35.5 µM (active). Turning to `CC(C)COC(=O)/C(C#N)=C\c1c[nH]c2ccccc12`, the “activity change, negative = inhibition” value is -52.5%.

As to `CC(C)c1ccc(Nc2nnc(SCC(=O)c3nnc(-c4ccccc4)o3)s2)cc1`, the Potency is 39.8 µM (active).

Take `C/C(=N\NC(=S)Nc1ccc(C)cc1)c1cc2ccccc2o1`: the Potency is 25.1 µM (active).

As for `O=C(NNC(=O)C1(c2ccc(Br)cc2)CCCC1)c1ccccc1`, the “activity change, negative = inhibition” value was -11.9%. Consider `CN(C)S(=O)(=O)c1ccc(C(=O)NCCN=C2NS(=O)(=O)c3ccccc32)cc1`, for which the “activity change, negative = inhibition” value was 1.56%. On the same count and under the same terms, next, `CCN1C(=O)COc2ccc(NC(=O)c3cc(=O)c4cc(Cl)c(C)cc4o3)cc21`: 6.24%. For `O=[N+]([O-])/C=C/c1ccc2c(ccn2Cc2ccccc2)c1`, the “activity change, negative = inhibition” value was -11.5%. For the compound `COc1ccc(N2CCN(C(=O)CCNC(=O)c3ccc(Br)cc3)CC2)cc1`, the “activity change, negative = inhibition” value is -21.7%.

As to `Cc1cccc(NC(=S)NCCc2ccc(F)cc2)c1C`, the Potency is 39.8 µM (active). `CCOC(=O)COc1ccc2c(=O)c(-c3ccc(OC)c(OC)c3)c(C)oc2c1`: the “activity change, negative = inhibition” value is 7.48%.

On to `CCOc1cc2ccccc2cc1C(=O)N1CCN(CC(=O)Nc2cccc(F)c2)CC1`, for which the “activity change, negative = inhibition” value was 0.995%. Regarding `CCCCCCc1cc2c3c(c(=O)oc2cc1OCC(=O)C(C)(C)C)CCCC3`, the “activity change, negative = inhibition” value was 22.2%.

`CC(C)CCNC(=O)COC(=O)c1cc(-c2ccco2)nc2ccccc12`: the Potency is 6.31 µM (active). `CC(C)CNC(=O)NC1=C(C#N)C(C)(C)Cc2ccccc21`: the “activity change, negative = inhibition” value was 16.7%. As to `CCOc1ccc(NC(=O)c2ccc(Cl)cc2)c2cccnc12`, the “activity change, negative = inhibition” value is -4.2%. As to `CC(=O)Nc1ccc(S(=O)(=O)N2CCN(c3ccccc3)CC2)cc1`, the “activity change, negative = inhibition” value is -22.7%. For `COc1cc(/C=C/C2=CC(C)(C)NC(=S)N2)cc(OC)c1OC`, the Potency was 44.7 µM (active). For the compound `CCc1ccc(NC(=O)N2CCCC(Cn3cnc4cccnc43)C2)cc1` (centres undefined), the “activity change, negative = inhibition” value is 45.4%. On the same count and under the same terms, then `Cc1cccc(NC(=O)c2ccc3nc(C(C)C)oc3c2)c1C`, with -22.6%.

On to `CN(C)c1ncnc2sc3c(c12)CCN(Cc1ccccc1)C3`, for which the “activity change, negative = inhibition” value was 48%. `Cc1cc(O)c(NC(=O)c2ccc(C)c([N+](=O)[O-])c2)cc1C`: the “activity change, negative = inhibition” value was -1.24%. Consider `O=C(Nc1ccc(Cl)cc1)c1csc(C(O)c2cccc(C(F)(F)F)c2)n1` (centres undefined), for which the Potency is 22.4 µM (active).

Consider `O=C(CCC1NC(=O)c2ccccc2NC1=O)NC1CCCCCC1` (centres undefined), for which the “activity change, negative = inhibition” value is -0.849%. Same read-out and setting: next, `COc1ccc(CCc2nnc(NS(=O)(=O)Cc3ccccc3)s2)cc1`: -2.97%. Take `Cc1ccc(S(=O)(=O)C(C#N)c2nc3ccccc3nc2N2CCCC2)cc1C` (centres undefined): the “activity change, negative = inhibition” value is 0.581%. Regarding `CC1(C2CC2)NC(=O)N(CC(=O)Nc2cccc3cccnc23)C1=O` (centres undefined), the “activity change, negative = inhibition” value is -61.8%. The same measure, in the same setting: next, `Clc1ccc2oc([C@H]3CCN(Cc4ccccc4)C3)nc2c1`: 4.32% [at 176 µM]; `COc1cc(/C=C/c2nc3ccccc3s2)ccc1OC(F)F`: 3.41%.

Consider `CC(C)c1ccc(C(=O)N/N=C/CCc2ccccc2)cc1`, for which the “activity change, negative = inhibition” value is 8.22%. As for `N#Cc1ccccc1Sc1ccccc1C(=O)OCC(=O)NC1CCCCC1`, the “activity change, negative = inhibition” value is -7.61%.

Turning to `COC(=O)C[C@@H]1C=C[C@@H](NS(=O)(=O)c2cccc(OC)c2)[C@@H](CO)O1`, the “activity change, negative = inhibition” value was -25.2%.
